Experimental data published in PubChem BioAssay (Tox21).
Several values for one entry are separate records, joined by “and”; a condition that tells them apart may be missing. Identical values can stand only once. Values without a mark were called inactive. Records with an inconclusive call do not appear. A call without a number means that no potency is given here. Activity calls are given as the source filed them. Unless noted, calls come from the whole dose curve; as a rule, active = well fitted curve in the direction sought with a large enough effect in the repeat runs; inconclusive = weak or mixed curves; inactive = no such curve, though single readings can be large; an effect the other way counts as inactive or inconclusive.

Columns and labels:
[1] = molecular target: Luciferin 4-monooxygenase (Photinus pyralis) (UniProt P08659); test: qHTS assay to identify small molecule inhibitors of firefly luciferase (AID 1224835); note: nearly all actives have a fitted effect of over 25% in size; note: potency is the fitted concentration of half-maximal effect
Chain of Luciferin 4-monooxygenase (Photinus pyralis) (P08659 whole entry, looked up): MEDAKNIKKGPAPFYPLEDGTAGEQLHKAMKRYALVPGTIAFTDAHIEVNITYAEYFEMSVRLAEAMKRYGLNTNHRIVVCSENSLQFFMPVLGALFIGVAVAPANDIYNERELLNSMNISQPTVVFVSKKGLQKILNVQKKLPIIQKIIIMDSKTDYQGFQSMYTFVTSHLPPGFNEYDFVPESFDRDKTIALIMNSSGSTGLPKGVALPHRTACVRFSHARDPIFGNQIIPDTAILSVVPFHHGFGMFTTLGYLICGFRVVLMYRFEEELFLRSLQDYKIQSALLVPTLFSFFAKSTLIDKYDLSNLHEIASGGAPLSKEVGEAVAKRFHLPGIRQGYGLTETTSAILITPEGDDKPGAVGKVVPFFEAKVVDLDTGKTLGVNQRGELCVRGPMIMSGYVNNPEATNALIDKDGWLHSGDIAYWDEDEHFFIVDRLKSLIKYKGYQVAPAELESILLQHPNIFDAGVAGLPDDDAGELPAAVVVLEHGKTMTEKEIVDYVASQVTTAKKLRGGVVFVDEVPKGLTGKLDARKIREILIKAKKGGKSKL
Outline: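 Inhibition of purified Photinus luciferase is measured by luminescence. Substrate levels (D-luciferin, ATP) sit at their KM values. Each compound is tested in a concentration series.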

[2] = qHTS assay to identify small molecule agonists of the constitutive androstane receptor (CAR) signaling pathway - cell viability counter screen (AID 1224836); note: nearly all actives have a fitted effect of over 45% in size; note: potency is the fitted concentration of half-maximal effect
Outline: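 HepG2 cells stably carrying hCAR and a CYP2B6-2.2kb reporter; 15-concentration compounds plus PK11195 (final 0.75 uM), 23 hr at 37 C/5% CO2. Viability read by CellTiter-Fluor fluorescence.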

[3] = qHTS assay to identify small molecule antagonists of the constitutive androstane receptor (CAR) signaling pathway - cell viability counter screen (AID 1224837); note: nearly all actives have a fitted effect of over 45% in size; note: potency is the fitted concentration of half-maximal effect
Outline: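 Multiplexed cytotoxicity read-out for the CAR antagonist screen: double-stable HepG2-CYP2B6-hCAR cells co-treated with 50 nM CITCO (final) and compound over 15 concentrations, incubated 23 hr, then assessed by CellTiter-Fluor fluorescence.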

[4] = molecular target: Nuclear receptor subfamily 1 group I member 3 (Homo sapiens) (UniProt Q14994); test: qHTS assay to identify small molecule antagonists of the constitutive androstane receptor (CAR) signaling pathway (AID 1224838); note: nearly all actives have a fitted effect of over 40% in size; note: potency is the fitted concentration of half-maximal effect
Chain of Nuclear receptor subfamily 1 group I member 3 (Homo sapiens) (Q14994 whole entry, looked up): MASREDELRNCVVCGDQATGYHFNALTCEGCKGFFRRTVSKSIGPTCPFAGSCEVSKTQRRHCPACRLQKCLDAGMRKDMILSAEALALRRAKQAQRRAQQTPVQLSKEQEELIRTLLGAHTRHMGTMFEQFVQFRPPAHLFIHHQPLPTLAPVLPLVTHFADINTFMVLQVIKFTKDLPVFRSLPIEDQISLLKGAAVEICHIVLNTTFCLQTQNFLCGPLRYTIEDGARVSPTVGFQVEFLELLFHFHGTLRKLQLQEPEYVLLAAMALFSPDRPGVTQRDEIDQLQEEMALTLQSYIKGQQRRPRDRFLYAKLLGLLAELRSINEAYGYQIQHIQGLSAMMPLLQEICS
Outline: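 Compounds were titrated across 15 concentrations onto HepG2 cells double-stably expressing hCAR and a CYP2B6-2.2kb reporter, together with 50 nM CITCO (final). After 24 h at 37 C, luciferase activity was measured by luminescence.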

[5] = molecular target: Nuclear receptor subfamily 1 group I member 3 (Homo sapiens) (UniProt Q14994); test: qHTS assay to identify small molecule agonists of the constitutive androstane receptor (CAR) signaling pathway (AID 1224839); note: nearly all actives have a fitted effect of over 15% in size; note: potency is the fitted concentration of half-maximal effect;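 for activation: HepG2 cells stably carrying human CAR and a CYP2B6 luciferase reporter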
Outline: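 HepG2 cells stably co-transfected with hCAR and a CYP2B6-2.2kb luciferase reporter; compounds at 15 concentrations with 0.75 uM PK11195 present. After 24 hr at 37 C, luciferase read by ONE-Glo luminescence.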

[6] = qHTS assay to identify small molecule antagonists of the estrogen related receptor signaling pathway with the pleiotropic PPARgamma coactivator (PGC) from Tox21 10K library - cell viability counter screen (AID 1224840; active = well fitted cell-killing curve with a large enough effect in the repeat runs, not every such curve was filed as active; note: nearly all actives have a fitted effect of over 40% in size; note: potency is the fitted concentration of half-maximal effect)
Outline: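 Step one, plate 2,000 PGC/ERR cells per well; step two, incubate 6 h at 37 C/5% CO2; step three, pin-transfer compounds; step four, incubate 17.5 h; step five, add CellTiter-Fluor and read fluorescence after 30 min.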

[7] = qHTS assay to identify small molecule antagonists of the estrogen related receptor signaling pathway with the pleiotropic PPARgamma coactivator (PGC) from Tox21 10K library (AID 1224841; call rule not given here; note: actives are mostly falling curves and most rising ones were filed inactive; nearly all actives have a fitted effect of over 50% in size; note: potency is the fitted concentration of half-maximal effect)
Outline: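 Antagonism in this quantitative HTS is taken from loss of luciferase signal in PGC/ERR cells. Cells (2,000/well) are treated with compounds in DMSO after a 6 h settling period and read by One-Glo luminescence after 18 h.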

[8] = qHTS assay to identify small molecule agonists of the estrogen related receptor signaling pathway with the pleiotropic PPARgamma coactivator (PGC) from Tox21 10K library (AID 1224842); note: nearly all actives have a fitted effect of over 15% in size; note: potency is the fitted concentration of half-maximal effect
Outline: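 Luminescence from One-Glo (30 min, room temperature) measured after PGC/ERR cells had 18 h at 37 C with pinned compound (23 nL in DMSO). Cells had been seeded at 2,000 per well and pre-incubated 6 h.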

[9] = molecular target: Thyrotropin receptor (Homo sapiens) (UniProt P16473); test: qHTS assay to identify small molecule agonists of the thyroid stimulating hormone receptor (TSHR) signaling pathway (AID 1224843; calls by dose curve; note: nearly all actives have a fitted effect of over 45% in size; note: potency is the fitted concentration of half-maximal effect)
Chain of Thyrotropin receptor (Homo sapiens) (P16473 whole entry, looked up): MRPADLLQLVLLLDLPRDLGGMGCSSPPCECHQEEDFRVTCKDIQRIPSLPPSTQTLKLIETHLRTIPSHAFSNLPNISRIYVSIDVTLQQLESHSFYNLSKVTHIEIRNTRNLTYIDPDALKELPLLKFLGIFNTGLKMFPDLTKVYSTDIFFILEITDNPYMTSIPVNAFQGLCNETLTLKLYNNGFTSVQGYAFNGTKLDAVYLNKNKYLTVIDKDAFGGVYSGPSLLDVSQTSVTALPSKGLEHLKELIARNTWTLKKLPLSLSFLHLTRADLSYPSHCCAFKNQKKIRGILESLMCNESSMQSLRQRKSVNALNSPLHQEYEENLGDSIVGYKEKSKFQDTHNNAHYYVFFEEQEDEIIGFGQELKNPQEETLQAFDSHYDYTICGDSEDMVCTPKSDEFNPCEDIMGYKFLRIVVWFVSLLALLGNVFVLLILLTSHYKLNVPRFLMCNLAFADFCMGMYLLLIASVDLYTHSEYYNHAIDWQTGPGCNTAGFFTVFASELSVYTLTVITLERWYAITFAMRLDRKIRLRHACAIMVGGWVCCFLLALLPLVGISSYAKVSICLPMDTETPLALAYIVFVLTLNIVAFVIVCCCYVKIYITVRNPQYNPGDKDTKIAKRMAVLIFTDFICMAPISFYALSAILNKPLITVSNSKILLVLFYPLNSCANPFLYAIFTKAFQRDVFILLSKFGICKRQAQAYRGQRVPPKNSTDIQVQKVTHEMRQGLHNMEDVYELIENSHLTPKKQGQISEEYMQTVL
Outline: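 HEK293 cells stably bearing the thyrotropin receptor were plated at 800 cells/well and challenged with compound (30 min, RT). Accumulated cAMP was quantified via cAMP-d2 competing for cryptate-tagged antibody.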

[10] = qHTS assay to identify small molecule agonists of the hypoxia (HIF-1) signaling pathway - cell viability counter screen (AID 1224844; calls by dose curve; note: nearly all actives have a fitted effect of over 50% in size; note: potency is the fitted concentration of half-maximal effect)
Outline: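 Tox21 10K compounds were added to HRE-bla ME-180 cells (0.5% dialyzed FBS) and incubated 17 hrs at 37C; ATP-based CellTiter-Glo luminescence then reported cell viability in the same wells.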

[11] = qHTS assay to identify small molecule agonists of H2AX (AID 1224845; active = well fitted activation curve with a large enough effect in the signal ratio in the repeat runs, not every such curve was filed as active; the % refers to the signal ratio)
Outline: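 Phospho-H2AX Ser139 measured by HTRF (ex 320 nm; em 665 and 620 nm) after 24 hr antibody incubation. Compounds, 15 concentrations, 0.76% DMSO, were applied to CHO-K1 cells for 3hr at 37C before lysis.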

[12] = qHTS assay to identify small molecule antagonists of the estrogen related receptor (ERR) signaling pathway from Tox21 library (AID 1224848); note: nearly all actives have a fitted effect of over 50% in size; note: potency is the fitted concentration of half-maximal effect
Outline: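 Reading was by luminescence 30 min after ONE-Glo addition. Before that, ERR cells at 2,000 per well had rested 6 h at 37 C/5% CO2 and then received pin-tooled compounds in DMSO for 18 h at 37 C.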

[13] = qHTS assay to identify small molecule agonists of the estrogen related receptor (ERR) signaling pathway from Tox21 library (AID 1224849; calls by dose curve; note: nearly all actives have a fitted effect of over 15% in size); conditions: ERR reporter cell line, ONE-Glo luciferase, 18 h; at 92.4 µM (top of the series) unless noted
Outline: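 Agonist signal is luciferase luminescence from an ERR reporter cell line treated 18 h at 37 C with DMSO-dissolved compounds, read 30 min after ONE-Glo addition at room temperature.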

[14] = qHTS RealTime-Glo MT Cell Viability Assay in HepG2 cells - 24 hour (AID 1224867); note: nearly all actives have a fitted effect of over 50% in size; note: potency is the fitted concentration of half-maximal effect
Outline: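 Cells + NanoLuc/prosubstrate dispensed (600 cells/well) → 5 h at 37 C/5% CO2 → compounds in DMSO transferred → 40 h incubation at 37 C, luminescence read at 0, 8, 16, 24, 32, 40 h.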

[15] = qHTS RealTime-Glo MT Cell Viability Assay in HEK293 cells - 32 hour (AID 1224868); note: nearly all actives have a fitted effect of over 50% in size; note: potency is the fitted concentration of half-maximal effect
Outline: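 Tox21 10K qHTS, HEK293, 600 cells/well, RealTime-Glo reagent co-dispensed with cells; 5 h preincubation, compound by pintool, 37 C, luminescence at 0–40 h.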

[16] = A CellTox Green Cytotoxicity Assay to monitor cytotoxicity in HEK293 cells - 0 hour (AID 1224869); note: nearly all actives have a fitted effect of over 50% in size
Outline: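 Cytotoxicity was tracked continuously in HEK293 cells by a DNA-binding dye excluded from viable cells. Compounds were transferred in DMSO 5 h after seeding; fluorescence was recorded at intervals up to 40 h.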

[17] = qHTS RealTime-Glo MT Cell Viability Assay in HepG2 cells - 40 hour (AID 1224870); note: nearly all actives have a fitted effect of over 50% in size; note: potency is the fitted concentration of half-maximal effect
Outline: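 Real-time viability: cells seeded at 600 per well together with NanoLuc and cell-permeant prosubstrate, compounds added after 5 h incubation. Luminescence tracked at 0, 8, 16, 24, 32 and 40 h of exposure.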

[18] = qHTS assay to identify small molecule antagonists of the estrogen related receptor (ERR) signaling pathway from Tox21 library - cell viability counter screen (AID 1224834); note: nearly all actives have a fitted effect of over 30% in size; note: potency is the fitted concentration of half-maximal effect
Outline: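 Cytotoxicity of test substances is gauged in the same ERR cells used for the antagonist screen, after 17.5 h of compound treatment at 37 C, by CellTiter-Fluor fluorescence measured after 30 min.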

[19] = qHTS assay to identify small molecule agonists of H2AX - cell viability counter screen (AID 1224847; calls by dose curve; note: nearly all actives have a fitted effect of over 30% in size; note: potency is the fitted concentration of half-maximal effect)
Outline: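 CHO-K1 cells plated overnight at 37C, then exposed 3 h at 37C to compounds at 15 concentrations (0.76% DMSO final). Viability by CellTiter-Glo luminescence after 30 min at room temperature.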

[20] = qHTS assay to identify small molecule agonists of the hypoxia (HIF-1) signaling pathway (AID 1224846; active = well fitted activation curve with a large enough effect in the signal ratio in the repeat runs, not every such curve was filed as active; the % refers to the signal ratio)
Outline: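 Steps: seed ME-180 HRE-bla cells (2,000/well, 0.5% dialyzed FBS); incubate 5 hrs at 37C; pin-transfer compounds or DMSO; incubate 17 hrs; add LiveBLAzer B/G substrate CCF4-AM; measure reporter activation by FRET.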

| SMILES | Potency [1] | Potency [2] | Potency [3] | Potency [4] | Potency [5] | Potency [6] | Potency [7] | Potency [8] | Potency [9] | Potency [10] | Potency [11] | Potency [12] | activity change, positive = activation [13] | Potency [14] | Potency [15] | Potency [16] | Potency [17] | Potency [18] | Potency [19] | Potency [20] |
| --- | --- | --- | --- | --- | --- | --- | --- | --- | --- | --- | --- | --- | --- | --- | --- | --- | --- | --- | --- | --- |
| CCCCCCOC(=O)c1ccc(O)cc1 | 31.8 µM (active) and 28.3 µM (active) | inactive | inactive | inactive | 27.3 µM (active) and 54.5 µM (active) | inactive | inactive | 30.7 µM (active) and 9.69 µM (active) | inactive | inactive | inactive | inactive | 67.7% (active) and 70.3% (active) | inactive | 43.7 µM (active) and 21.9 µM (active) | inactive | inactive | – | – | – |
| O=C(NO)C1(NS(=O)(=O)c2ccc(Oc3ccc(F)cc3)cc2)CCOCC1 | – | inactive | inactive | – | – | inactive | – | inactive | – | inactive | inactive | 27.3 µM (active) | -35.1% | inactive | – | inactive | inactive | inactive | inactive | – |
| On1ccccc1=S | – | 1.21 µM (active) | 0.762 µM (active) | – | – | – | 3.4 µM (active) | inactive | – | 0.432 µM (active) | – | 1.21 µM (active) | -71.1% | – | 4.32 µM (active) | inactive | 0.485 µM (active) | 1.71 µM (active) | – | – |
| Cc1onc(-c2ccccc2Cl)c1C(=O)N[C@@H]1C(=O)N2[C@@H]1SC(C)(C)[C@@H]2C(=O)O | – | – | – | – | – | – | – | – | inactive | inactive | inactive | – | – | inactive | inactive | inactive | inactive | inactive | inactive | – |
| CN(C)[C@@H]1C(=O)C(C(N)=O)=C(O)[C@@]2(O)C(=O)C3=C(O)c4c(O)cccc4C[C@H]3C[C@@H]12 | inactive | inactive | inactive | inactive | inactive | inactive | 26.6 µM (active) | inactive | inactive | inactive | inactive | – | -27.8% [at 42.5 µM] | inactive | inactive | inactive | inactive | – | inactive | – |
| Cc1cc(O)c(C(C)(C)C)cc1Sc1cc(C(C)(C)C)c(O)cc1C | inactive | 48.5 µM (active) | 54.4 µM (active) | 21.6 µM (active) | inactive | 30.6 µM (active) | 21.6 µM (active) | inactive | 9.67 µM (active) | 9.75 µM (active) | – | 13.7 µM (active) | -80.3% | – | 21.8 µM (active) | inactive | 48.9 µM (active) | – | – | – |
| COC(=O)C1=C(C)NC(C)=C(C(=O)OCCc2ccc(N3CCN(C(c4ccccc4)c4ccccc4)CC3)cc2)C1c1cccc([N+](=O)[O-])c1 (stereo unspecified) | inactive | inactive | inactive | – | – | inactive | – | – | – | inactive | inactive | – | – | inactive | inactive | inactive | inactive | – | inactive | – |
| CCN(C(=O)N(CC)c1ccccc1)c1ccccc1 | inactive | inactive | inactive | – | – | inactive | – | inactive | 61.1 µM (active) | inactive | inactive | – | -25.8% | – | – | inactive | inactive | – | – | inactive |
| c1cc(C(c2ccc(OCC3CO3)cc2)c2ccc(OCC3CO3)cc2)ccc1OCC1CO1 (stereo unspecified) | inactive | inactive | inactive | – | – | – | – | – | inactive | inactive | inactive | – | – | – | – | inactive | 54.9 µM (active) | – | inactive | – |
| O=C(OCC(COC(=O)c1ccccc1)(COC(=O)c1ccccc1)COC(=O)c1ccccc1)c1ccccc1 | inactive | inactive | inactive | – | – | inactive | inactive | inactive | inactive | inactive | inactive | inactive | 9.84% | inactive | 48.9 µM (active) | inactive | inactive | – | inactive | – |
| CCC(Cl)C(Cl)C(Cl)CC(Cl)C(Cl)C(C)Cl (stereo unspecified) | inactive | inactive | inactive | – | – | inactive | – | – | – | – | – | – | – | inactive | inactive | inactive | inactive | – | – | inactive |
| O=C(OCC1CO1)C1CCCCC1C(=O)OCC1CO1 (stereo unspecified) | inactive | inactive | – | inactive | inactive | – | – | inactive | inactive | inactive | – | – | -46.8% | – | – | inactive | inactive | – | inactive | – |
| CNC(=O)c1ccccc1 | inactive | inactive | inactive | – | – | – | – | – | inactive | inactive | inactive | – | – | – | inactive | inactive | inactive | – | inactive | inactive |
| CCCCCCCCn1sc(Cl)c(Cl)c1=O | 3.56 µM (active) | 30.6 µM (active) | 30.6 µM (active) | 27.3 µM (active) | inactive | – | – | – | inactive | 6.16 µM (active) | inactive | – | – | 4.9 µM (active) | 3.89 µM (active) | inactive | 6.92 µM (active) | – | 8 µM (active) | – |
| Cc1cc(N)c(S(=O)(=O)O)cc1Cl | inactive | inactive | inactive | – | – | inactive | inactive | inactive | inactive | inactive | inactive | inactive | 5.22% | inactive | inactive | inactive | inactive | – | inactive | inactive |
